{"source": "PubChem BioAssay (NCATS)", "key": {"[1]": {"assay": "qHTS drug screen for cell cycle checkpoint inhibitors in PARPi-resistant BRCA-mutant ovarian cancer cell lines. (AID 1963452; calls by dose curve; also: potency is read from the fitted curve at half-maximal effect)", "details": "PEO1/OlaR viability, CellTiter-Glo luminescence, 96 h; for Z-AUC: stronger effect = lower value", "method_in_brief": "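PEO1, PEO4 and PEO1/OlaR ovarian cancer cells, 600 per well, exposed 96 h at 37C to a dilution series. Viability read by CellTiter-Glo luminescence, normalized to DMSO and empty wells; activity summarized as Z-AUC.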"}, "[2]": {"assay": "qHTS for identification of novel therapeutic agents for treatment of microphthalmiaassociated transcription factor (MiT) renal cell carcinoma (RCC) (AID 1963991)", "details": "CellTiter-Glo, 48 h, stronger effect = lower value", "method_in_brief": "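Three TFE3-fusion RCC lines (UOK109, UOK124, UOK145), 500 cells/well in complete medium, were treated with MIPE 4.0 compounds for 48 hours at 37 C. Viability was by CellTiter-Glo luminescence, normalized to DMSO (100%) and empty wells (0%); curves fitted over 11 concentrations.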"}, "[3]": {"assay": "qHTS profiling for inhibitors of Plasmodium falciparum proliferation (AID 504749); also: nearly all actives have a fitted effect of over 60% in size; also: potency is read from the fitted curve at half-maximal effect;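 as to activity, negative = inhibition: 0% = DMSO vehicle and full inhibition = artemisinin control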", "details": "P. falciparum in erythrocytes, SYBR Green DNA, 72 h", "method_in_brief": "(§1)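 Readout was DNA-dye fluorescence from lysed cultures, ex 485/em 535 nm. Parasitized red cells had grown 72 h with compound; data scaled between 0.29 uM artemisinin and DMSO wells and corrected using vehicle-only plates.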"}, "[4]": {"test_system": "3D7", "assay": "qHTS profiling for inhibitors of Plasmodium falciparum proliferation (AID 504749)", "details": "P. falciparum in erythrocytes, SYBR Green DNA, 72 h; series mostly up to 28.7 µM", "method_in_brief": "as §1"}, "[5]": {"test_system": "7G8", "assay": "qHTS profiling for inhibitors of Plasmodium falciparum proliferation (AID 504749)", "details": "P. falciparum in erythrocytes, SYBR Green DNA, 72 h; series mostly up to 28.7 µM", "method_in_brief": "as §1"}, "[6]": {"test_system": "AA1029", "assay": "qHTS profiling for inhibitors of Plasmodium falciparum proliferation (AID 504749)", "details": "P. falciparum in erythrocytes, SYBR Green DNA, 72 h; series mostly up to 28.7 µM", "method_in_brief": "as §1"}, "[7]": {"test_system": "AS120", "assay": "qHTS profiling for inhibitors of Plasmodium falciparum proliferation (AID 504749)", "details": "P. falciparum in erythrocytes, SYBR Green DNA, 72 h; series mostly up to 28.7 µM", "method_in_brief": "as §1"}, "[8]": {"details": "measured here: PEO1 parental Z-AUC"}, "[9]": {"details": "TFE3-RCC UOK109 viability, measured here: UOK109 Z-AUC"}, "[10]": {"details": "TFE3-RCC viability, measured here: UOK124 Z-AUC"}, "[11]": {"details": "TFE3-RCC viability, measured here: UOK145 Z-AUC"}, "[12]": {"details": "at 28.7 µM (top of the series), parasite line A"}}, "note": "Values joined by “and” are separate entries in the source; they are usually repeats but may differ in a detail not shown here. Identical values can stand only once. Records with an inconclusive call do not appear. Active and inactive are the calls of the source. Unless noted, calls follow the shape of the dose curve; as a rule, active = well fitted inhibition curve with a large enough effect; inconclusive = small, poorly fitted or top-dose-only effect; inactive = flat fitted curve, though single readings scatter.", "data": [{"smiles": "Nc1nc2c(ncn2COCCO)c(=O)[nH]1", "values": [{"measurement": "Z-AUC", "setting": "[1]", "result": "-0.761 (inactive)"}, {"measurement": "Z-AUC", "setting": "[1]; [8]", "result": -0.588}, {"measurement": "Z-AUC", "setting": "[1]; measured here: PEO4 Z-AUC", "result": -0.538}, {"measurement": "z-score", "setting": "[2]; [9]", "result": 0.456}, {"measurement": "z-score", "setting": "[2]; [10]", "result": 1.73}, {"measurement": "z-score", "setting": "[2]; [11]", "result": 0.51}, {"measurement": "activity, negative = inhibition", "setting": "[3]; at 12.8 µM (top of the series), parasite line A", "result": "8.65% (inactive)"}, {"measurement": "activity, negative = inhibition", "setting": "[3]; at 12.8 µM (top of the series), parasite line B", "result": "-5.76% (inactive)"}, {"measurement": "Potency", "setting": "[4]", "result": "inactive"}, {"measurement": "Potency", "setting": "[5]", "result": "inactive"}, {"measurement": "Potency", "setting": "[6]", "result": "inactive"}, {"measurement": "Potency", "setting": "[7]", "result": "inactive"}]}, {"smiles": "CCC(C)N(C)C(=O)c1cc2ccccc2c(-c2ccccc2Cl)n1", "note": "(centres undefined)", "values": [{"measurement": "Z-AUC", "setting": "[1]", "result": "-0.72 (inactive)"}, {"measurement": "Z-AUC", "setting": "[1]; [8]", "result": -0.771}, {"measurement": "Z-AUC", "setting": "[1]; measured here: PEO4 Z-AUC", "result": -0.805}, {"measurement": "z-score", "setting": "[2]; [9]", "result": 0.652}, {"measurement": "z-score", "setting": "[2]; [10]", "result": 0.425}, {"measurement": "z-score", "setting": "[2]; [11]", "result": -0.135}]}, {"smiles": "Cc1cnc(NC(=O)C2=C(O)c3ccccc3S(=O)(=O)N2C)s1", "values": [{"measurement": "Z-AUC", "setting": "[1]", "result": "0.682 (inactive) and 1.14 (inactive) and 0.871 (inactive)"}, {"measurement": "Z-AUC", "setting": "[1]; [8]", "result": "0.615 and 0.579 and 0.604"}, {"measurement": "Z-AUC", "setting": "[1]; measured here: PEO4 Z-AUC", "result": "0.593 and 0.643 and 0.888"}, {"measurement": "z-score", "setting": "[2]; [9]", "result": 0.549}, {"measurement": "z-score", "setting": "[2]; [10]", "result": 0.223}, {"measurement": "z-score", "setting": "[2]; [11]", "result": 0.231}]}, {"smiles": "OCCn1cc(-c2cnc3nnn(Cc4ccc5ncccc5c4)c3n2)cn1", "values": [{"measurement": "Z-AUC", "setting": "[1]", "result": "-0.182 (inactive)"}, {"measurement": "Z-AUC", "setting": "[1]; [8]", "result": 0.0266}, {"measurement": "Z-AUC", "setting": "[1]; measured here: PEO4 Z-AUC", "result": 0.506}, {"measurement": "z-score", "setting": "[2]; [9]", "result": 0.421}, {"measurement": "z-score", "setting": "[2]; [10]", "result": 0.338}, {"measurement": "z-score", "setting": "[2]; [11]", "result": 0.859}]}, {"smiles": "Cc1c(C)c2c(c(C)c1O)CCC(C)(COc1ccc(CC3SC(=O)NC3=O)cc1)O2", "note": "(centres undefined)", "values": [{"measurement": "Z-AUC", "setting": "[1]", "result": "0.635 (inactive)"}, {"measurement": "Z-AUC", "setting": "[1]; [8]", "result": 0.564}, {"measurement": "Z-AUC", "setting": "[1]; measured here: PEO4 Z-AUC", "result": 0.844}, {"measurement": "z-score", "setting": "[2]; [9]", "result": 0.729}, {"measurement": "z-score", "setting": "[2]; [10]", "result": 0.103}, {"measurement": "z-score", "setting": "[2]; [11]", "result": -0.301}, {"measurement": "activity, negative = inhibition", "setting": "[3]; [12]", "result": "-7.46% (inactive)"}, {"measurement": "Potency", "setting": "[4]", "result": "inactive"}, {"measurement": "Potency", "setting": "[5]", "result": "10 µM (active)"}]}, {"smiles": "NC(=O)c1ccc(-c2nc(-c3ccc4c(c3)OCO4)c(-c3ccccn3)[nH]2)cc1", "values": [{"measurement": "Z-AUC", "setting": "[1]", "result": "0.53 (inactive)"}, {"measurement": "Z-AUC", "setting": "[1]; [8]", "result": 1.15}, {"measurement": "Z-AUC", "setting": "[1]; measured here: PEO4 Z-AUC", "result": 0.909}, {"measurement": "z-score", "setting": "[2]; [9]", "result": 0.874}, {"measurement": "z-score", "setting": "[2]; [10]", "result": 1.69}, {"measurement": "z-score", "setting": "[2]; [11]", "result": 0.197}]}, {"smiles": "Nc1cccc(S(=O)(=O)N2CCCN(S(=O)(=O)c3ccc4c(c3)OCCO4)CC2)c1", "values": [{"measurement": "Z-AUC", "setting": "[1]", "result": "1.03 (inactive)"}, {"measurement": "Z-AUC", "setting": "[1]; [8]", "result": 0.843}, {"measurement": "Z-AUC", "setting": "[1]; measured here: PEO4 Z-AUC", "result": 0.787}, {"measurement": "z-score", "setting": "[2]; [9]", "result": 0.453}, {"measurement": "z-score", "setting": "[2]; [10]", "result": 0.564}, {"measurement": "z-score", "setting": "[2]; [11]", "result": 0.252}]}, {"smiles": "N[C@@H]1CONC1=O", "values": [{"measurement": "Z-AUC", "setting": "[1]", "result": "-0.0127 (inactive)"}, {"measurement": "Z-AUC", "setting": "[1]; [8]", "result": 1.55}, {"measurement": "Z-AUC", "setting": "[1]; measured here: PEO4 Z-AUC", "result": 1.43}, {"measurement": "z-score", "setting": "[2]; [9]", "result": 0.394}, {"measurement": "z-score", "setting": "[2]; [10]", "result": 0.295}, {"measurement": "z-score", "setting": "[2]; [11]", "result": 0.675}, {"measurement": "activity, negative = inhibition", "setting": "[3]; [12]", "result": "-21% (inactive)"}, {"measurement": "activity, negative = inhibition", "setting": "[3]; at 28.7 µM (top of the series), parasite line B", "result": "-17% (inactive)"}, {"measurement": "Potency", "setting": "[4]", "result": "inactive"}, {"measurement": "Potency", "setting": "[5]", "result": "inactive"}, {"measurement": "Potency", "setting": "[6]", "result": "inactive"}, {"measurement": "Potency", "setting": "[7]", "result": "inactive"}]}, {"smiles": "Cc1c(CCOc2ccc(C(=O)O)cc2)c2cc(Cl)ccc2n1C(c1ccccc1)c1ccccc1", "values": [{"measurement": "Z-AUC", "setting": "[1]", "result": "0.749 (inactive)"}, {"measurement": "Z-AUC", "setting": "[1]; [8]", "result": 1.16}, {"measurement": "Z-AUC", "setting": "[1]; measured here: PEO4 Z-AUC", "result": 0.896}]}, {"smiles": "Cc1cnc(Nc2ccc(OCCN3CCCC3)cc2)nc1Nc1cccc(S(=O)(=O)NC(C)(C)C)c1", "values": [{"measurement": "Potency", "setting": "[1]", "result": "1.95 µM (active)"}, {"measurement": "Z-AUC", "setting": "[1]; [8]", "result": -1.63}, {"measurement": "Z-AUC", "setting": "[1]; measured here: PEO4 Z-AUC", "result": -1.56}]}]}
